Source: PubChem (several laboratories)
This is a sample that favours compounds with a hit; in the whole collection about 5.7% have one here.
NR3A LBD binder: modulators (binders) of human NR3A ligand-binding domain; NR3A LBD differential scanning fluorimetry, Tm shift; 0% = protein alone, 100% = glycine-bound protein; Tm shift relative to glycine control, % at 25 µM; actives 2.5% (n = 340,000); AID 1259313;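 active = melting temperature shift of at least 10% of the positive control shift, at one fixed dose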
MPTP inh: inhibitors of mitochondrial permeability transition pore; isolated mouse mitochondria, Ca2+ swelling absorbance, 30 min; inhibition, % at 10 µM; actives 1.4% (n = 360,000);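 active = inhibition of 50% or more, scaled per plate between neutral and stimulator controls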
rCAG RNA binder: binds r(CAG) RNA repeats; r(CAG) RNA repeat, TO-PRO-1 dye displacement fluorescence; inhibition, % at 3 µM; actives 1.3% (n = 370,000);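 active = inhibition above the plate cutoff, the mean of all test compounds on that plate plus 3 SD, cut at about 35% in these data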;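 also: higher means more dye released from RNA so lower well fluorescence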
FAS TE block: inhibitors of human fatty acid synthase thioesterase domain; recombinant FAS-TE, OMFH fluorogenic substrate, fluorescence endpoint; P49327; actives 0.67% (n = 360,000); inhibition, % at 15 µM; AID 602261;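 active = compounds whose normalised, plate-corrected inhibition of enzyme fluorescence in the single-dose primary screen is 50% or more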
Myeloid diff 2: promotes myeloid progenitor differentiation | actives 1% (n = 360,000) | AID 624256 | calls only at 10 µM | ER-HoxA9 myeloid progenitors, lysozyme-GFP differentiation, flow cytometry;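 active = normalized GFP-positive differentiation at or above the plate's own cutoff, the solvent-only control mean plus 3 SD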;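 also: cells exposed to compound for four days before flow analysis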
Numbers stand for hits; n = inactive; x = no result shown; + = active, no number; ! = not active in a repeat.

SMILES	NR3A LBD binder	MPTP inh	rCAG RNA binder	FAS TE block	Myeloid diff 2
O=C(Nc1ccc(NC(=O)c2ccco2)cc1)c1ccc2c(c1)OCO2	12	n	n	n	n
CC(/C=C/c1ccc(N(C)C)cc1)=N\N=C(/N)SC1CC(=O)N(c2ccc(C(=O)O)cc2)C1=O (stereo not given)	n	n	n	n	+
O=C(O)c1[nH]c2ccccc2c1-c1ccccc1	n	n	n	n	n
O=c1c2ccccc2nc(/C=C/c2ccc(O)cc2)n1CCc1ccccc1	20	n	n	n	n
O=S1(=O)CCSC[C@@H](CN2CCN(c3ccccc3)CC2)N1	x	x	n	x	x
CCC(NC(=O)c1ccc([N+](=O)[O-])cc1[N+](=O)[O-])c1ccccc1 (stereo not given)	n	n	n	n	n
C=CCNC(=S)Nc1ccccc1	n	n	n	n	n
CCOc1ccc2nc(NC(=O)NC3CCCCC3)sc2c1	18	n	n	n	n
CC1=C(C#N)C(/C=N/OCc2ccc(F)cc2Cl)CC(=O)N1 (stereo not given)	n	n	n	n	n
Cc1ccc(Cl)cc1N1CCN(C(=O)c2cn(C)c(=O)c3c2c2ccccc2n3C)CC1	n	n	n	n	+
CC(=O)Nc1ccc(S(=O)(=O)Nc2cccc(-c3nc4ccccc4o3)c2)cc1	12	n	n	n	n
COc1cc(NC(=O)C2CCCN(S(=O)(=O)c3ccc4[nH]c(=O)ccc4c3)C2)cc(OC)c1 (stereo not given)	12	n	n	n	n
Cc1ccccc1C(=O)c1cccn1CC(=O)N1CCCCC1	n	n	n	n	n
C[C@@H]1CCCCO[C@@H](CN(C)Cc2ccc(C(=O)O)cc2)[C@@H](C)CN([C@H](C)CO)C(=O)c2cc(NS(C)(=O)=O)ccc2O1	x	x	n	x	x
COc1ccc(Br)cc1C(=O)Nc1ccc(NC(=O)c2ccco2)cc1	18	n	n	n	n
CN1CCc2c(sc(NC(=O)c3ccc(S(=O)(=O)N4CCc5ccccc54)cc3)c2C(N)=O)C1	x	x	n	x	x
O=S(=O)(/C=C/C=C/S(=O)(=O)c1ccccc1)c1ccccc1	13	n	n	n	x
CC(C)=CCc1c2c(c(O)c3c(=O)c4c(oc13)-c1cc(O)c(O)cc1OC4C=C(C)C)C=CC(C)(C)O2 (stereo not given)	22.5	x	x	x	x
O=C(Cc1cccs1)NC1CCCCN(Cc2ccc(Cl)cc2)C1=O (stereo not given)	x	x	n	x	x
CN(C)CCCNCCCNC(=O)c1ccco1	11!	n	n	n	n
c1ccc(-c2nnsc2Sc2ccccn2)cc1	14	n	n	n	n
CN(c1cccc(NC(=O)CN(c2ccc(C34CC5CC(CC(C5)C3)C4)cc2)S(C)(=O)=O)c1)S(C)(=O)=O	30	n	x	n	n
O=C(Nc1ccc(N=Nc2ccccc2)cc1)c1cccc(Cl)c1	26	n	n	n	n
C[C@@H]1C=CCCO[C@]12C(=O)Nc1ccccc12	x	x	n	x	x
COc1ccc(Cn2c(O)c(C=Nc3ccccc3C(=O)O)c3ccccc3c2=O)cc1	n	n	n	n	n
SMILES	NR3A LBD binder	MPTP inh	rCAG RNA binder	FAS TE block	Myeloid diff 2
CSc1nc2ccc3nc(NC(=O)c4ccc(Cl)s4)sc3c2s1	21	n	x	n	n
Cn1c(NC(=O)c2ccccc2)nc(Cc2ccccc2)c1Cc1ccccc1	x	x	n	x	x
O=C(Cc1sc(-c2ccccc2Cl)nc1-c1ccccc1)Nc1ccccc1	n	n	n	n	x
CCn1ccc2cc(OC)ccc2c1=S	n	n	n	n	n
Cc1nc(NC(=O)Nc2ccc(Cl)cc2)sc1C	12.1	n	n	n	n
NS(=O)(=O)c1ccc(CNC(=S)Nc2ccc(Cl)c(Cl)c2)cc1	11.6	n	n	n	n
CCCN(CC(=O)Nc1ccc(F)c(F)c1F)C(=O)CCc1nc2ccccc2c(=O)[nH]1	n	n	n	n	n
CC1=CC2=NC(=O)/C(=C\c3ccc(-c4cccc(Cl)c4)o3)C(=N)N2O1	22	n	n	n	n
N#C/C(=N\O)c1nc2ccccc2[nH]1	22	n	n	n	n
CCOC(=O)c1sc(NC(=O)c2cccnc2)c(C#N)c1C	n	n	n	n	n
Cn1cc([C@@H]2C[C@H]3CN(Cc4cccc(Cl)c4)C(=O)[C@]34CCCN24)c(-c2ccccc2)n1	n	n	n	n	n
COCCn1c(SCC(=O)Nc2ccc3c(c2)OCCO3)nc2c(c1=O)SC(C)C2 (stereo not given)	n	n	n	n	+
CCOC(=O)C1CCCN(C(=O)c2ccc(S(=O)(=O)N3CCCC3)cc2)C1 (stereo not given)	n	n	n	n	n
CCCCC(=O)N1CC(=O)Nc2ccc(F)cc2C1c1ccccc1 (stereo not given)	n	n	n	n	n
O=C(O)C1C2C=CC3(CN(c4cccc(C(F)(F)F)c4)C(=O)C13)O2 (stereo not given)	11	n	n	n	n
CN(C)c1ccc(N(C)C)c(C(O)(c2ccccc2)c2ccccc2)c1	x	x	n	x	x
COc1ccc(NC(=O)N2CCN(c3nc(-c4cccc(OC)c4)cs3)CC2)cc1	n	n	n	n	+
CCOC(=O)c1cc(CC)sc1NC(=O)COC	n	n	n	n	n
CCN1C(=O)C(CC(=O)Nc2ccc(F)cc2)N(Cc2ccc3c(c2)OCO3)C1=S (stereo not given)	28.1	n	n	n	n
Cn1c(SCc2ccccc2C#N)nnc1-c1ccncc1	n	n	n	n	n
O=C(NCCc1ccc(Cl)cc1)c1ccc2c(c1)ncn2C1CCCCC1	x	x	n	x	x
CC(C)(C)OC(=O)NCCc1nnc(SCc2ccccc2)o1	n	n	n	n	n
Cc1cccc(OCC(=O)Nc2ccc3oc(=O)ccc3c2)c1C	14	n	n	n	n
O=C(NCCN1CCCCC1)c1cccc2c1C(=O)c1ccc(N3CCCC3)cc1S2(=O)=O	n	n	n	n	+
CCCC(=O)N1CCC(NS(=O)(=O)c2ccc3c(c2)CCN3C(C)=O)CC1	x	x	n	x	x
SMILES	NR3A LBD binder	MPTP inh	rCAG RNA binder	FAS TE block	Myeloid diff 2
O=C(N/N=C/c1ccc(-c2ccccc2Cl)o1)c1ccccc1	n	n	n	n	n
CCOc1ccc(-n2c(COc3ccccc3)nnc2SCC(=O)Nc2ccc3c(c2)OCCO3)cc1	x	x	n	x	x
COc1ccc(S(=O)(=O)C(C#N)c2nc3ccccc3nc2N2CCC(C)CC2)cc1 (stereo not given)	x	x	n	x	x
S=C(N/N=C/c1ccc(Cl)c(Cl)c1)Nc1ccccc1Cl	38	n	n	n	n
COC(=O)C(Cc1ccc(OC(=O)c2ccc(C)cc2)cc1)N1Cc2ccccc2C1=O (stereo not given)	14	n	x	n	n
O=[N+]([O-])c1cccc2ccc(/C=C/c3cccc(Br)c3)nc12	23	n	n	n	n
COc1ccc(NC(=O)c2cc3ccccc3cc2OC)cc1	n	n	n	n	n
COc1ccc(-c2cc(-c3ccccc3)c(C#N)c(SCC(=O)O)n2)cc1	n	n	n	n	n
COc1ccc(N=C2S/C(=C\c3ccc(OC(C)C(=O)O)c(OC)c3)C(=O)N2CCc2c[nH]c3ccccc23)cc1 (stereo not given)	n	n	49	n	n
CC(=O)Nc1cccc2c1Cc1ccccc1-2	36	n	x	n	n
COc1ccccc1S(=O)(=O)N(C)C[C@H]1Oc2cc(Br)ccc2S(=O)(=O)N([C@H](C)CO)C[C@H]1C	x	x	n	x	x
CCC(CC)C(=O)Oc1c(Sc2ccccc2[N+](=O)[O-])c(C)nn1C(C)(C)C	n	n	n	n	n
O=C(COc1ccc([N+](=O)[O-])cc1)NNC(=O)c1cccnc1	n	n	n	n	n
CCNc1cc2n(c(=O)n1)CCc1cc(OC)c(OC)cc1-2	n	n	n	n	n
O=[N+]([O-])c1cccc2ccc(/C=C/c3ccc(C(F)(F)F)cc3)nc12	17	n	n	n	n
